Compound activity deposited in PubChem BioAssay by National Center for Advancing Translational Sciences (NCATS).
The list is not random: actives were taken first. Their share in the collection is about 9.4%.
HPGD block – blocks human HPGD enzyme activity; P15428; purified HPGD, NADH fluorescence kinetic, PGE2 substrate; Potency, µM, without a hit: at the top dose activity change, negative = inhibition, hits mostly inhibitors; 4.3% of 150,000 active; AID 894; active = well fitted inhibition curve with a large enough effect, not every such curve was filed as active; inconclusive = small, poorly fitted or top-dose-only effect, or another doubt; inactive = no such curve, though single readings can be large or run the other way; also: potency is read from the fitted curve at half-maximal effect; % is scaled to controls: 0 for no effect and ±100 for the full control effect
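NADH formation kinetics: reaction with 30 uM PGE2 and 1 mM NAD+ (final), 20 nM enzyme, Tris-HCl pH 8 with Tween 20, after 15 min compound preincubation at room temperature. Fluorescence change, last versus first of five reads.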
ALDH1A1 block – inhibitors of human aldehyde dehydrogenase 1A1 | 7.3% of 220,000 active | Potency, µM (series often up to 75.3 µM), for inactives: at the highest dose activity, negative = inhibition, hits mostly inhibitors | Purified ALDH1A1, NADH fluorescence, propionaldehyde substrate; active = well fitted inhibition curve with a large enough effect, not every such curve was filed as active; inconclusive = small, poorly fitted or top-dose-only effect, or another doubt; inactive = no such curve, though single readings can be large or run the other way;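 also: potency is read from the fitted curve at half-maximal effect; plate controls were no enzyme wells and a reference inhibitor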
Target sequence (P00352 whole entry, looked up): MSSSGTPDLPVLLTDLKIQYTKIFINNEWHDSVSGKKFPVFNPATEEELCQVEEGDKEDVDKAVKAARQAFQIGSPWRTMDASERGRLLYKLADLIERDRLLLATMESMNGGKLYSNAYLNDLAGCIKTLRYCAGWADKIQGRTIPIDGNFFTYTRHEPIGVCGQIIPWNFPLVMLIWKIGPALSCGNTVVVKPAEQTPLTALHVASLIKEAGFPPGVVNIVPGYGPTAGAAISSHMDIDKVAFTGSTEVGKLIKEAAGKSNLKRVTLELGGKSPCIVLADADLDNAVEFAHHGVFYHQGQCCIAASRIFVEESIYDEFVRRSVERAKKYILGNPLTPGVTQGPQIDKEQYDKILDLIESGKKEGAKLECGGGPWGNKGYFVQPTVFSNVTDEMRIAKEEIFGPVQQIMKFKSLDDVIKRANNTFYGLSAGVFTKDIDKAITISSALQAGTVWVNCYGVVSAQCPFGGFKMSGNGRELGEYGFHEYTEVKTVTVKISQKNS
IMPase cell inh – IMPase inhibition in cells; CHO-M1 cells, IP1 accumulation, HTRF TR-FRET ratio; inhibition (IP1 accumulation), % at 46.1 µM; 120,000 tested, under 10 active; AID 901; active = well fitted curve in the direction sought with a large enough effect in the signal ratio, not every such curve was filed as active; inconclusive = small, poorly fitted or top-dose-only effect, or a change in a side signal; inactive = no such curve, though single readings can be large or run the other way; the % refers to the signal ratio;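 also: cells stimulated with carbachol in lithium chloride buffer; plate controls were DMSO basal wells for no effect and reference inhibitor wells for full effect; higher means more IMPase inhibition seen as more IP1 and lower FRET ratio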
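CHO-M1 cells (CHO stably expressing M1 receptor), compound up to 46 uM final, stimulated with carbachol (50 uM as added) in buffer with 50mM LiCl, pH 7.4, 30 min at 37C. Cytosolic IP1 read by TR-FRET; AC50 from Hill fits.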
HTT cytoprotect – protects HTT-Q103 PC12 cells, measured by ATP; PC12 HTT-Q103 induced, cytoprotection, ATP luminescence, 40 h; 0.14% of 230,000 active; Potency, µM (top dose mostly 56.4 µM), for inactives: cytoprotection (ATP increase), most hits filed as activators; also: potency is read from the fitted curve at half-maximal effect; % of control where 0% means no effect; nearly all actives have a fitted effect of over 45% in size
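ATP quantification (ATPlite) reports survival of PC12 cells in which tebufenozide, 100 nM final, switches on Htt exon 1 with 103 glutamines linked to GFP; compounds are titrated.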
HttQ103 aggreg – reduces HttQ103-GFP aggregates in PC12 cells; PC12 HttQ103-GFP aggregates, Acumen cytometry, 40 h; 1.1% of 220,000 active; Potency, µM (highest dose often 46.1 µM), without a hit: at the highest dose activity change, negative = inhibition, usual class: inhibitors; also: potency is read from the fitted curve at half-maximal effect; % is scaled to controls: 0 for no effect and ±100 for the full control effect; nearly all actives have a fitted effect of over 60% in size
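Ecdysone-promoter PC12 model expressing HTT exon 1 Q103 fused to GFP, induced by tebufenozide at 100 nM final. Compounds titrated; aggregates sized 1–25 µm scored on a 488 nm laser cytometer.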
IMPase Li inh – cell-permeable IMPase inhibitors with lithium potentiation; CHO-M1 cells, IP1 TR-FRET (IP-One), carbachol + lithium; Potency, µM (titrated, usually from 59.4 µM), inactives show at the top dose activity, negative = IMPase inhibition, hits mostly inhibitors; 0.35% of 210,000 active; AID 1457;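 also: IP1 builds up when IMPase is blocked and the TR-FRET signal falls; potency is read from the fitted curve at half-maximal effect; plate controls were basal vehicle for no effect and high inhibitor control for full effect; nearly all actives have a fitted effect of over 50% in size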
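Lithium-sensitised IP1 accumulation assay; M1-expressing CHO cells treated 30 min at 37C with compound. Competitive antibody detection by time-resolved FRET followed a 10 min room-temperature lysis step.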
The depositor's hits bear a star; ? = inconclusive; . = not tested or not shown; [ ] = another dose, or the depositor's remark. Unless noted, calls follow the shape of the dose curve; as a rule, active = well fitted curve in the direction sought with a large enough effect; inconclusive = small, poorly fitted or top-dose-only effect, or another doubt; inactive = no such curve, though single readings can be large; an effect the other way counts as inactive or inconclusive.

SMILES | HPGD block | ALDH1A1 block | IMPase cell inh | HTT cytoprotect | HttQ103 aggreg | IMPase Li inh
c1ccc(Cn2c(NCc3ccccn3)nc3ccccc32)cc1 | . | -5% | . | . | 0% | 12%
C1CCC[C@H]2CCCN3CC[C@H](CCCCCC[C@@H]4CCCN5CC[C@H](CC1)OC45)OC23 | . | 11% | . | -5% | . | -8%
CC(=O)OCC1OC(c2cc(C)cc(C)c2)C=CC1OC(C)=O (stereo not drawn) | . | 6%[13.5 µM] | . | -6%[10 µM] | . | .
CCCS(=O)(=O)c1c(S(=O)(=O)CCC)c2cc(C(C)(C)C)ccn2c1C(=O)c1ccc(OC)c(OC)c1 | . | . | 8 | . | . | .
CC(OC(=O)c1oc2ccccc2c1COc1ccccc1)C(=O)NC(N)=O (stereo not drawn) | . | ? | . | -27% | -15% | 15%
O=c1c(-c2ccc3c(c2)OCCO3)coc2cc(O)cc(O)c12 | 28µM* | 16µM* | -4 | -10%[1.9 µM] | -17% | 47%[38.3 µM]
N#Cc1c(Cl)nc(SCc2ccccc2)nc1-c1ccccc1 | 2.8µM* | 32µM* | ? | -3% | ? | 2.5µM*
COc1ccc(C(=O)N/N=C2/SCC(=O)N2Cc2ccc3c(c2)OCO3)cc1OC | -12% | 20µM* | -7 | 4% | 8% | -23%[38.3 µM]
COc1ccc(CNc2nc(-c3c(C)noc3C)nc3ccccc23)c(OC)c1 | . | ? | . | -52% | . | 12%
CCC(C)(C)n1nnnc1CN1CCN(C(c2ccccc2)c2ccccc2)CC1 | -12% | 25µM* | ? | 11%[10 µM] | 14µM* | 13%
COc1ccc(C(=O)c2c[nH]c(C(=O)NCc3ccco3)c2)cc1 | ? | ? | 1 | -18% | -12% | 13%[38.3 µM]
CCOC(=O)CSc1nnc(CNc2ccc(Cl)cc2)n1-c1ccccc1 | -11% | 10µM* | 9 | -2%[10 µM] | 9% | 6%[38.3 µM]
O=C(c1ccco1)N1CCN(C(c2ccc(F)cc2)c2nnnn2Cc2cccs2)CC1 (stereo not drawn) | -4% | ? | 8 | 8% | 1% | 4%[38.3 µM]
Cc1ccc(C(CCN(Cc2ccccc2)C(=O)c2ccco2)c2ccco2)cc1 (stereo not drawn) | ? | 20µM* | . | 16%[10 µM] | 22% | 10%
CSc1ccccc1C(=O)C1CCCN(C(=O)c2csnn2)C1 (stereo not drawn) | . | -4% | . | 11%[10 µM] | 16%[9.22 µM] | -9%
Cc1ccc(C)c(C(=N)c2ccccc2Cc2ccccc2)c1 | 2% | 8%[13.5 µM] | . | 10%[10 µM] | . | 0%
COc1cccc(-c2cc(C(F)(F)F)n3nc(C(=O)N4CCCCC4c4cccnc4)cc3n2)c1 (stereo not drawn) | . | 22µM* | . | -80% | ? | 15%
O=C1CSC(=S)N1/N=C/c1ccc(Cl)c([N+](=O)[O-])c1 | . | 32µM* | . | 17%[10 µM] | 0%[9.22 µM] | .
NC(=O)C1(NC(=O)[C@@H]2CC3(CC(c4cccc(NC(=O)[C@@H]5CCC(=O)N5)c4)=NO3)CN2C(=O)c2cnccn2)CC1 (stereo partly drawn) | -13% | 22µM* | 9 | 9% | -6% | -10%[38.3 µM]
Cc1oc(-c2cccs2)nc1CS(=O)CC(=O)NCCc1ccccc1 (stereo not drawn) | 32µM* | ? | 0 | -1% | 0% | -23%[38.3 µM]
O=c1c2cc(Br)cc(Br)c2oc2nc3n(c(=O)c12)CCCS3 | ? | ? | ? | 3% | 7%[9.22 µM] | 5%[38.3 µM]
CCOC(=O)c1ccccc1NC(=O)c1ccccc1SC | -11% | 14µM* | 12 | -32% | -14% | 29%[38.3 µM]
CCOC(=O)c1cccc(NC(=O)COc2ccc3c(C)cc(=O)oc3c2)c1 | . | . | -2 | . | . | .
COc1ccc(O[C@H]2C=C[C@@H](c3ccccc3)O[C@H]2COC(=O)CC/C(C)=N\OC[C@@H](O)[C@H]2O[C@H]3OC(C)(C)O[C@H]3[C@@H]2O)cc1 | . | 8%[13.5 µM] | . | -14%[10 µM] | . | .
O=c1[nH]c(CN2CCN(S(=O)(=O)c3cccs3)CC2)nc2c(Br)cc(Br)cc12 | . | ? | . | -37% | -15% | -14%
COc1cccc(/C=C(/C#N)c2ccc(F)cc2)c1OCc1cccc(C(=O)O)c1 | ? | 13µM* | . | -5%[10 µM] | 8% | -6%
C=CCn1c(SCC(=O)N2CCOCC2)nc(O)cc1=O | -23% | 2% | 9 | 7% | ? | ?
